The values below come from PubChem BioAssay (NCATS).

The nature of assay [1]: NS1 protein of Zika virus - qHTS assay to identify small molecule inhibitors in human HEK 293 cells (AID 1347053). Note: nearly all actives have a fitted effect of over 55% in size. Note: potency is the fitted concentration of half-maximal effect. In short, it runs like this:
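HEK 293; 20 h pre-culture, 37 C/5% CO2; cpd 1 h pre-infection; ZIKV MR766, MOI = 0.5, 24 h, 37 C; TR-FRET NS1 readout (two anti-NS1 Abs); norm. to no-virus vs infected.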

Assay [2] is described as follows: qHTS of pediatric cancer cell lines to identify multiple opportunities for drug repurposing: Primary screen for TC32 cells (AID 1347089). Note: nearly all actives have a fitted effect of over 60% in size. Note: potency is the fitted concentration of half-maximal effect. The procedure, abridged:
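Luminescent ATP read-out (CellTiter-Glo) of metabolically active TC32 cells after 48 h exposure. Concentration-response curves came from 11-point (MIPE, 0.78 nM–46 µM) or 8-point (NPC, 0.59 nM–46 µM) primary titrations; follow-up used 11 points.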

For assay [3], the target named is Atrial natriuretic peptide receptor 1 (Homo sapiens) (UniProt P16066). The experiment in a line: Natriuretic polypeptide receptor (hNpr1) antagonism - Pilot screen (AID 1347049; calls by dose curve;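 note: agonist-evoked cGMP luminescence read 20 min after hNppA addition; series mostly up to about 58 µM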). The procedure, abridged: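 Readout is cGMP-driven firefly luciferase luminescence in HEK293 cells carrying hNpr1 and a PDE5-domain GloSensor, read before and 20 min after 0.1 nM hNppA stimulation. Cells had 2% substrate reagent for 2 h and test compound for 30 min.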

Assay [4] deals with Atrial natriuretic peptide receptor 2 (Homo sapiens) (UniProt P20594). In words: Natriuretic polypeptide receptor (hNpr2) antagonism - Pilot subtype selectivity assay (AID 1347050; calls by dose curve). In short, it runs like this:
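Pilot selectivity screen against hNpr2: HEK293 cGMP-sensor cells are treated with LOPAC1280 compounds, then with hNppC peptide at 1 nM final. The cGMP-driven luminescence change over 20 min at room temperature is the read-out.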

For assay [5], the target named is T1, Tyrosine-protein phosphatase non-receptor type substrate 1 (Homo sapiens) + Leukocyte surface antigen CD47 (Homo sapiens) (UniProt P78324+Q08722). The experiment in a line: CD47-SIRPalpha protein protein interaction - LANCE assay qHTS validation (AID 1347057; active = well fitted curve in the direction sought with a large enough effect in the signal ratio, with a control signal flat, not every such curve was filed as active; the % refers to the signal ratio; note: series mostly up to about 38 µM). The procedure, abridged: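 First, His-tagged CD47 and Eu-labelled anti-His antibody met the compound for 30 min; next, site-specifically biotinylated SIRPalpha was added for 30 min; finally streptavidin-APC was added before reading the TR-FRET ratio.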

The target in assay [6] is T1, Tyrosine-protein phosphatase non-receptor type substrate 1 (Homo sapiens) + Leukocyte surface antigen CD47 (Homo sapiens). The experiment in a line: CD47-SIRPalpha protein protein interaction - Alpha assay qHTS validation (AID 1347059).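 Note: bead proximity luminescence from CD47 binding SIRPalpha after compound preincubation with SIRPalpha.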 The procedure, abridged:
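Binding is measured by AlphaScreen proximity: Ni-NTA acceptor beads capture His-CD47, streptavidin donor beads capture biotin-SIRPalpha. Each of three additions (SIRPalpha with compound, CD47, beads) incubates 30 min at room temperature protected from light.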

Assay [7] is described as follows: qHTS of pediatric cancer cell lines to identify multiple opportunities for drug repurposing: Primary screen for DAOY cells (AID 1347090). Note: nearly all actives have a fitted effect of over 55% in size. Note: potency is the fitted concentration of half-maximal effect. The procedure, abridged:
(§1)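 Cell viability, CellTiter-Glo luminescence; 500-1,000 cells/well, 8- or 11-point titration, 48 h compound exposure at 37 degrees C, 5% CO2. Controls: DMSO neutral, bortezomib 2.3 µM final as positive.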

Assay [8] is described as follows: qHTS of pediatric cancer cell lines to identify multiple opportunities for drug repurposing: Primary screen for SJ-GBM2 cells (AID 1347091). Note: potency is the fitted concentration of half-maximal effect. In short, it runs like this: as §1
For assay [9], the target named is T1, Tyrosine-protein phosphatase non-receptor type substrate 1 (Homo sapiens) + Leukocyte surface antigen CD47 (Homo sapiens). The experiment in a line: CD47-SIRPalpha protein protein interaction - HTRF assay qHTS validation (AID 1347058; active = well fitted curve in the direction sought with a large enough effect in the signal ratio, not every such curve was filed as active; the % refers to the signal ratio;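 note: recombinant soluble extracellular CD47 with His tag and biotinylated SIRPalpha domains; series mostly up to about 38 µM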). The procedure, abridged:
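TR-FRET read (Ch1/Ch2 ratio) of soluble extracellular CD47 and Avi-biotinylated SIRPalpha domains in PBS pH 7.4 with 0.05% IGEPAL; 7-point compound titration. Sequential 30 min room-temperature steps; non-biotinylated SIRPalpha as control inhibitor.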

The target of assay [10] is Parathyroid hormone/parathyroid hormone-related peptide receptor (Homo sapiens) (UniProt Q03431). The experiment in a line: qHTS for PTHR1 Agonists: Optimization Screen against the NCGC LOPAC library (AID 1347079).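 Note: GloSensor cAMP luminescence in HEK-293 GP2 cells expressing human PTHR1 with IBMX.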 In short, it runs like this:
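Agonist readout: GloSensor cAMP luminescence, read after 15 min at room temperature. HEK-293-derived GP2 line carries PTHR1; compounds tested as a titration for 1 hr at 37C in presence of IBMX. M-PTH (1-15) served as control.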

The structures appear in SMILES notation. Where “and” joins values, the source holds several entries; their conditions need not be identical. Identical values can stand only once. Records with an inconclusive call do not appear. Calls of active or inactive are those of the source. Unless noted, calls come from the whole dose curve; as a rule, active = well fitted curve in the direction sought with a large enough effect; inconclusive = small, poorly fitted or top-dose-only effect, or another doubt; inactive = no such curve, though single readings can be large; an effect the other way counts as inactive or inconclusive.

Chain of Atrial natriuretic peptide receptor 2 (Homo sapiens) (P20594 whole entry, looked up): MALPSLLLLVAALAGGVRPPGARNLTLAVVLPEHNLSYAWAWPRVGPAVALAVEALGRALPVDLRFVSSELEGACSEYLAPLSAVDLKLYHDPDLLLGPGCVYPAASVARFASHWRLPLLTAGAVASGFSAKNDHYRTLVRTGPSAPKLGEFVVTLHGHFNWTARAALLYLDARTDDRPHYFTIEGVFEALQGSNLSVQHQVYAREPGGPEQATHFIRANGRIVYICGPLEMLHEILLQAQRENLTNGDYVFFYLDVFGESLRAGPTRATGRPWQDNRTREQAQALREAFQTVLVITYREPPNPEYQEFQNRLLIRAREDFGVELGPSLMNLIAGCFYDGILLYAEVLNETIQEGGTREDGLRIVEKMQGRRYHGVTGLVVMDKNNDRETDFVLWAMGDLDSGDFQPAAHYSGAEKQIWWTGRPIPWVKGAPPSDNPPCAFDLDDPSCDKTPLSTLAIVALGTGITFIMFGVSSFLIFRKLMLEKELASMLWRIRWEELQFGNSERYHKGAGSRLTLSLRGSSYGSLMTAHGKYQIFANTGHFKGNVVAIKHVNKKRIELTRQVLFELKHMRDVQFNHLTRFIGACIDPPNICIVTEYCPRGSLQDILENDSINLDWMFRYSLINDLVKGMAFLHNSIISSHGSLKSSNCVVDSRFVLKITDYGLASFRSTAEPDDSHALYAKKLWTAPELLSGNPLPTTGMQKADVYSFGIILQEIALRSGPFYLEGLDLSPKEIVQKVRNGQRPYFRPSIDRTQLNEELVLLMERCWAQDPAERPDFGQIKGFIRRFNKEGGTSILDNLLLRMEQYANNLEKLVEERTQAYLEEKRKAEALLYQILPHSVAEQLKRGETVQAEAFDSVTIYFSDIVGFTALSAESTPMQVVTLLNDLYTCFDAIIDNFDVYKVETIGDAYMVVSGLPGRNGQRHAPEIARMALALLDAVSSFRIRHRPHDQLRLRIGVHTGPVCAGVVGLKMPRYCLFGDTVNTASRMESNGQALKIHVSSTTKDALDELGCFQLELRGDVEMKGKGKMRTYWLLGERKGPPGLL
Chain of Parathyroid hormone/parathyroid hormone-related peptide receptor (Homo sapiens) (Q03431 whole entry, looked up): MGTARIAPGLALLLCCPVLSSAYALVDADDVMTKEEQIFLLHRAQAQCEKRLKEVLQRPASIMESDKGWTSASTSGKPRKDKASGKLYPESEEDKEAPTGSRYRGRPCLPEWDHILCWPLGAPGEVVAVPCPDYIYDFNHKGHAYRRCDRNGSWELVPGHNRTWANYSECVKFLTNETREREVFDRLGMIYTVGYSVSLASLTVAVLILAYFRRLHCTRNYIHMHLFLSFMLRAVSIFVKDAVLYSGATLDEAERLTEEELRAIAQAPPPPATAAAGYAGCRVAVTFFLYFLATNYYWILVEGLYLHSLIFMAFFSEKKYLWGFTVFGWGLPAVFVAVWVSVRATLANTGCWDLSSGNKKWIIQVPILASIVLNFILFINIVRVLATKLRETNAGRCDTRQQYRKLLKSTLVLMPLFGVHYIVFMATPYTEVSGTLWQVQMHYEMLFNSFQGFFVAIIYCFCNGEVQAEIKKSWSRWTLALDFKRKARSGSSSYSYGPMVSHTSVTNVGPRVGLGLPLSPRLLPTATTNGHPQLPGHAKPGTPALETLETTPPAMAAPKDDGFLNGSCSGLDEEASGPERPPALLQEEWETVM
T1 sequence (P78324 whole entry, looked up): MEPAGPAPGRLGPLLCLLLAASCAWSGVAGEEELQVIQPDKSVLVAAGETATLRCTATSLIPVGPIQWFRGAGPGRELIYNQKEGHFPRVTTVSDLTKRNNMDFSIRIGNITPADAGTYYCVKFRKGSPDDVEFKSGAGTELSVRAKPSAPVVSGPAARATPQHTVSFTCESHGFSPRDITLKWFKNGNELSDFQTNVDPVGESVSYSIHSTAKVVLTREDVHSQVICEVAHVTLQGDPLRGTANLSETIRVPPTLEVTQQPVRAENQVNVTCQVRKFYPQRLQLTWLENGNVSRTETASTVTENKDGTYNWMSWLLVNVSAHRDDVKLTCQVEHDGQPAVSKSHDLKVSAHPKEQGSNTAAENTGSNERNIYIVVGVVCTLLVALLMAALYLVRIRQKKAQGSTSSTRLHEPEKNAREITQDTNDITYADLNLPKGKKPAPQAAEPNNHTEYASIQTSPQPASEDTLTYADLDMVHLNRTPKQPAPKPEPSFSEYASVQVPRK
T1 sequence (Q08722 whole entry, looked up): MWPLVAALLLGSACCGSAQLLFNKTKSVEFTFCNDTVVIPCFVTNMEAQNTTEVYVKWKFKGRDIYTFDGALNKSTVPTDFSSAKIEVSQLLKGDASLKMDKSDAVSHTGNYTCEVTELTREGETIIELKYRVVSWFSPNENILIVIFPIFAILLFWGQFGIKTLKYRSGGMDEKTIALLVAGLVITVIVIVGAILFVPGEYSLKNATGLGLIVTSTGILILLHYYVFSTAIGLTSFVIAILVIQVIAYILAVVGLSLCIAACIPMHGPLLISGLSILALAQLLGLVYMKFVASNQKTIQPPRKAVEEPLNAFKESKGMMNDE
Chain of Atrial natriuretic peptide receptor 1 (Homo sapiens) (P16066 whole entry, looked up): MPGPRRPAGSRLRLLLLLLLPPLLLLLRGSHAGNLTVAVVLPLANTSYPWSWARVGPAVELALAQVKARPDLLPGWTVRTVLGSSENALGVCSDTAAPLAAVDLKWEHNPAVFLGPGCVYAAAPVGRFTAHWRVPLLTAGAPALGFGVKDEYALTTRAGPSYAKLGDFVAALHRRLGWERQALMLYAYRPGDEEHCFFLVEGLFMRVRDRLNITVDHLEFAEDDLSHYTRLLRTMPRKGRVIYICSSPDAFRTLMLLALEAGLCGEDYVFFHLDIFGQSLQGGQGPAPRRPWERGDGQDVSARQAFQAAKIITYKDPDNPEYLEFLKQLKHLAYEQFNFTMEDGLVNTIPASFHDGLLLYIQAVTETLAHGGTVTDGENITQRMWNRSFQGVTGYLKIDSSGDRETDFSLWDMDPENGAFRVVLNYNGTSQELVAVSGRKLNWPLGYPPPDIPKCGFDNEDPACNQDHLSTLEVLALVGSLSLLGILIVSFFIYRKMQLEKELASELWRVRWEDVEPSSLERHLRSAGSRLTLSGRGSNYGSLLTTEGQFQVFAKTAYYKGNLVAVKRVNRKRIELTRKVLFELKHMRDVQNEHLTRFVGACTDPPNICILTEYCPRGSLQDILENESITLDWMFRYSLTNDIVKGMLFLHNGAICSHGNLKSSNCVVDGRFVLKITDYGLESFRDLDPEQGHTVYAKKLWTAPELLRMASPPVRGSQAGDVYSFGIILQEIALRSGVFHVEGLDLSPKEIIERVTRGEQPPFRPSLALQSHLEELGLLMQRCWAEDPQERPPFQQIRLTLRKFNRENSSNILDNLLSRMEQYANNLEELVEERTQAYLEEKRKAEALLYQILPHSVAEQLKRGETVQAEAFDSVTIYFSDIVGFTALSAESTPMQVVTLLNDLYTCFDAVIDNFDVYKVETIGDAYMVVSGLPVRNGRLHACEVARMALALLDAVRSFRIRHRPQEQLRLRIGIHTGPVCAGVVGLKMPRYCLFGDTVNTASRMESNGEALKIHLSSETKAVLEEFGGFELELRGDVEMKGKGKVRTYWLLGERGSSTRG

For the compound `O=c1ncn2nc(Sc3ccc(F)cc3F)ccc2c1-c1c(Cl)cccc1Cl`, the Potency entry in [1] and in assay [2] was “inactive” in each case.

As to `COc1c(Cl)cc2c([nH]c3cnccc32)c1NC(=O)c1cccnc1C`, in assay [1], the Potency entry is “inactive”.

Consider `NNCCc1ccccc1`, for which the compound was called inactive in assay [3], in assay [5] and in assay [6]. The Potency result in [4], in [1], in assay [2], in assay [7] and in assay [8] was “inactive” in each case.

Regarding `Cc1ccc(N(CC2=NCCN2)c2cccc(O)c2)cc1`, the result in assay [3] was inactive. The Potency result in assay [4], in assay [1], in assay [2], in [7] and in assay [8] was “inactive” in each case.

`CCOC(=O)N[C@@H]1CC[C@@H]2[C@@H](C1)C[C@H]1C(=O)O[C@H](C)[C@H]1[C@@H]2C=Cc1ccc(-c2cccc(F)c2)cn1`: the Potency entry in assay [1] and in assay [2] was “inactive” each time.

Turning to `Cc1cnc(NC(=O)C2=C(O)c3ccccc3S(=O)(=O)N2C)s1`, the Potency entry in assay [1], in [2], in [7] and in assay [8] was “inactive” throughout. Moreover, the result in assay [5], in [9] and in [6] was inactive.

In the case of `O=C(Nc1nc2ccccc2n1CCN1CCOCC1)c1cccc([N+](=O)[O-])c1`, the compound was called inactive in assay [3], in assay [5], in assay [6] and in assay [10]. Further, the Potency result in assay [1] and in assay [2] was “inactive” each time. Besides, the values for the Potency in assay [7] and in assay [8] were 7.43 µM (active) and 14.8 µM (active), respectively.

Consider `Nc1ncnc2nc(-c3ccc(N4CCOCC4)nc3)cc(-c3cccc(Br)c3)c12`, for which the result in [3] and in [10] was inactive. For the same compound, the Potency entry in assay [4], in assay [1], in assay [2] and in assay [8] was “inactive” in each case.

Consider `CCc1cncnc1N1CCN(Cc2nc3ccc(C(F)(F)F)cc3[nH]2)CC1`, for which the Potency entry in [1], in assay [2] and in assay [8] was “inactive” throughout. Besides, the outcome in assay [5], in assay [9] and in [6] was inactive. Moreover, the Potency in assay [7] is 18.7 µM (active).

For `NC(N)=NC(=O)c1nc(Cl)c(N)nc1N`, the compound was classed as inactive in [3], in assay [5], in assay [6] and in assay [10]. Moreover, the Potency result in assay [4], in assay [1], in [2] and in assay [8] was “inactive” in each case.

For the compound `COCCNCCCn1c(C(=O)CF)c(-c2ccc(C)cc2)c2c(N)ncnc21`, the Potency result in assay [1] and in assay [2] was “inactive” each time.

For `Nc1nc2c(ncn2COCCO)c(=O)[nH]1`, the Potency result in assay [4], in [1], in [2], in [7] and in [8] was “inactive” in each case. The result in assay [5], in assay [9] and in [6] was inactive.

For the compound `Cn1cnc([N+](=O)[O-])c1Sc1ncnc2nc[nH]c12`, the call in [3], in [5] and in assay [6] was inactive. Moreover, the Potency entry in assay [4] and in assay [1] was “inactive” each time. The Potency in assay [2] was 10.8 µM (active) and 10.5 µM (active) and 16.5 µM (active); in [7] it was 1.91 µM (active) and 6.68 µM (active) and 5.9 µM (active).

Regarding `c1ccc([C@H]2CN3CCSC3=N2)cc1`, the Potency entry in [4], in [1], in [2], in [7] and in assay [8] was “inactive” in each case. For the same compound, the outcome in [5], in [9], in assay [6] and in assay [10] was inactive.

Regarding `Cc1cccc(-c2[nH]c(C(C)(C)C)nc2-c2ccc3nccnc3c2)n1`, the call in [3], in assay [5] and in assay [6] was inactive. Moreover, the Potency entry in assay [4] and in [1] was “inactive” throughout. The Potency in [2] was 13.1 µM (active); in assay [8] it was 8.33 µM (active).

For the compound `C#Cc1cccc(Nc2ncnc3cc(OCCOC)c(OCCOC)cc23)c1`, the Potency result in assay [1] is “inactive”.

Turning to `CN1CCN(CCCN2c3ccccc3Sc3ccc(C(F)(F)F)cc32)CC1`, the result in assay [3] was inactive. Also, the Potency result in assay [1], in assay [2] and in assay [7] was “inactive” in each case. Besides, in assay [8], the Potency is 18.7 µM (active).

For the compound `CC[C@H](Nc1ncnc2nc[nH]c12)c1nc2cccc(F)c2c(=O)n1-c1ccccc1`, in assay [1], the Potency result was “inactive”.

`Cc1cnc(Nc2ccc(OCCN3CCCC3)cc2)nc1Nc1cccc(S(=O)(=O)NC(C)(C)C)c1`: the Potency entry in [1], in assay [2], in [7] and in assay [8] was “inactive” throughout.

For `CCC(=O)N[C@H]1CC[C@H](C(=O)N(C)c2ccc(-c3nc4ccccc4o3)cc2)C1`, the Potency entry in assay [1] and in assay [2] was “inactive” each time. For the same compound, the Potency in [7] is 5.9 µM (active).

As for `CS(=O)(=O)c1ccc(C(=O)Nc2ccc(Cl)c(-c3ccccn3)c2)c(Cl)c1`, the Potency result in assay [1], in assay [2], in [7] and in assay [8] was “inactive” in each case.

For the compound `CNCc1ccc(-c2[nH]c3cc(F)cc4c3c2CCNC4=O)cc1`, the Potency entry in assay [1], in [2], in assay [7] and in [8] was “inactive” throughout.

Take `OC[C@H](Cc1ccccc1)Nc1nc(Oc2ccc3c(c2)CCC3)nc2c1ncn2Cc1ccc(-c2ccccc2)cc1`: the Potency is 4.18 µM (active) in [1] and 11.8 µM (active) in [7]. For the same compound, the Potency result in assay [2] is “inactive”.

As for `CC[C@@H](C)[C@H](NC(=O)[C@H](CC1CCCCC1)NC(=O)c1ccno1)C(=O)N1CCC2(CCc3ccccc32)CC1`, the Potency entry in [1], in assay [2] and in [7] was “inactive” in each case.

For the compound `Cn1cc(-c2ccc3nnc(C(F)(F)c4ccc5ncccc5c4)n3n2)cn1`, the Potency entry in assay [1], in assay [2] and in assay [7] was “inactive” throughout.

`CCOc1cc(C=C2C(=O)N(c3ccccc3)N=C2C)cc(Cl)c1OCC(=O)OC`: the Potency entry in assay [1] and in assay [2] was “inactive” throughout.

For the compound `Cc1cccc(-c2nn(C(=S)Nc3ccccc3)cc2-c2ccnc3ccccc23)n1`, the Potency entry in assay [1], in assay [2] and in assay [7] was “inactive” each time.

With `COc1nc(-c2ccc3c(c2)OCO3)n(-c2ccc(NC(=O)CSc3ccccc3)cc2)n1`, the Potency entry in assay [1], in assay [2], in [7] and in assay [8] was “inactive” in each case.

Turning to `CC1(C)CNc2cc(NC(=O)c3cccnc3NCc3ccncc3)ccc21`, the Potency entry in assay [1] is “inactive”. Also, the Potency is 26.2 µM (active) in assay [2] and 1.18 µM (active) in assay [7].

In the case of `C[C@H](NC(=O)Cc1cc(F)cc(F)c1)C(=O)N[C@@H]1C(=O)N(C)c2ccccc2-c2ccccc21`, the Potency result in [1], in assay [2] and in assay [8] was “inactive” throughout. Also, the Potency in assay [7] was 11.8 µM (active).

Take `Cc1ccc(NC(=O)c2cccc(C(C)(C)C#N)c2)cc1Nc1ccc2ncn(C)c(=O)c2c1`: the Potency result in [1] and in assay [2] was “inactive” each time.

Regarding `CN(C)C(=O)c1ccc(S(=O)(=O)c2ccc(NC(=O)[C@@](C)(O)C(F)(F)F)c(Cl)c2)cc1`, the Potency entry in [1], in assay [2] and in assay [8] was “inactive” in each case. In addition, the Potency in assay [7] was 18.7 µM (active).

Consider `Nc1nc2[nH]cc(CCc3ccc(C(=O)N[C@@H](CCC(=O)O)C(=O)O)cc3)c2c(=O)[nH]1`, for which the Potency result in assay [1] and in [7] was “inactive” throughout. Also, in assay [2], the Potency was 4.66 µM (active).

For `CC(C=CC1=C(C)CCCC1(C)C)=CC=CC(C)=CC(=O)O`, the Potency result in [1], in assay [2] and in [8] was “inactive” each time. In assay [7], the Potency is 7.43 µM (active).
